PubChem BioAssay
The source made the active and inactive calls. Unless noted, no rule for the calls is given here.

Key:
[1] = test system: Wnt5a (protein binding on small-molecule microarray); experiment: small molecules binding Wnt5a protein – biophysical, small-molecule microarray, 635/667 nm fluorescence, primary screen (AID 1142); settings: 635 nm fluorescence, higher = more signal;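 also: fluorescence read at 667 nm with signal to noise per printed feature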
[2] = ATP-based viability of Huh7 replicon cells – cell-based, CellTiter-Glo luminescence, basal, 48 h, cytotoxicity control for HCV replication inhibitor project, primary screen (AID 1143); settings: higher = more signal, called active from +8 up or from −8 down;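 also: Huh7 hepatoma cells carrying a hepatitis C replication reporter with no stimulus; test concentration not given here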
[3] = Pseudomonas biofilm growth suppression – PAO1 strain, BacTiter-Glo luminescence, LB-PBS, primary screen (AID 1144); settings: P. aeruginosa PAO1 biofilm, 12 h, higher = more signal
[4] = basal CRE-LacZ reporter activity in PC12 – cell-based, unstimulated, primary screen (AID 1145); settings: no forskolin, luminescence, 4.5 h, higher = more signal, called active from +8 up or from −8 down
[5] = forskolin-driven CRE-LacZ activity in PC12 – cell-based, CRE-LacZ reporter, forskolin-stimulated, primary screen (AID 1146); settings: luminescence, 4.5 h, higher = more signal, called active from +8 up or from −8 down;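 also: PC12 cells with 6xCRE LacZ reporter stimulated by forskolin 10 µM; beta-galactosidase reporter signal reflecting CREB driven transcription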
[6] = biological target: Streptavidin (Streptomyces avidinii) (UniProt P22629); experiment: compounds binding control protein streptavidin – biophysical, small-molecule microarray, 635/667 nm fluorescence, artefact control for SMM compound annotation, primary screen (AID 1147); settings: higher = more signal;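 also: signal reflects streptavidin binding to arrayed compounds as a control protein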
[7] = probe aInhba binding on compound microarray – biochemical, small-molecule microarray, 635/667 nm fluorescence, primary screen (AID 1148); settings: higher = more signal;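 also: score merges 667nm spot fluorescence with signal-to-noise for antibody binding to printed compounds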
[8] = biological target: Torsin-1A (Homo sapiens) (UniProt O14656); experiment: TOR1A wild-type binding on microarray – cell lysate, small-molecule microarray, lysate, 635/667 nm, primary screen (AID 1149); settings: COS7 hTOR1A-WT lysate, 635 nm fluorescence, higher = more signal
[9] = biological target: Torsin-1A (Homo sapiens) (UniProt O14656); experiment: torsin A mutant lysate binding on microarrays – cell lysate, small-molecule microarray, COS7 lysate, 635/667 nm fluorescence, primary screen (AID 1150); settings: COS7 hTOR1A mutant lysate, 635 nm fluorescence, higher = more signal;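 also: score pools 667 nm emission and signal to noise measuring lysate protein binding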
[10] = test system: Sonic hedgehog protein (Shh); experiment: Sonic hedgehog microarray binding compounds – biochemical, small-molecule microarray, 635/667 nm fluorescence, primary screen (AID 1151); settings: 635 nm fluorescence, higher = more signal;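 also: Shh protein binding to compounds spotted on small-molecule microarray slides; score combines spot fluorescence intensity with signal-to-noise across triplicate slides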

Chain of Torsin-1A (Homo sapiens) (O14656 whole entry, looked up): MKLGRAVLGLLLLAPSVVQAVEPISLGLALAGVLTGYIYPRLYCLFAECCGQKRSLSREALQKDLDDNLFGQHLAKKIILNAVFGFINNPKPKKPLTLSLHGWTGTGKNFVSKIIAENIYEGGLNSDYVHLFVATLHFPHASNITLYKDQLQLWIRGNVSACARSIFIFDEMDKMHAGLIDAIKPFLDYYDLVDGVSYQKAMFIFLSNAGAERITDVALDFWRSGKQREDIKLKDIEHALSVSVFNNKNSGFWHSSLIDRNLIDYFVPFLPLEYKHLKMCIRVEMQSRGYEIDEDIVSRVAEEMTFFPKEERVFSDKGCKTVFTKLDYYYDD
Chain of Streptavidin (Streptomyces avidinii) (P22629 whole entry, looked up): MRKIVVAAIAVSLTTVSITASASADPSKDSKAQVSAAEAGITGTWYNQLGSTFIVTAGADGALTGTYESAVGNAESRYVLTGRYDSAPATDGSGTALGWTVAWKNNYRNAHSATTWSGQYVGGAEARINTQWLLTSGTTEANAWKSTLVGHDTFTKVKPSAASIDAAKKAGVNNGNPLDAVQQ

SMILES | composite z-score [1] | z-score [2] | z-score [3] | z-score [4] | z-score [5] | composite z-score [6] | composite z-score [7] | composite z-score [8] | composite z-score [9] | composite z-score [10]
CC(=O)O[C@H]1C2=CO[C@H](C)[C@H]3[C@H]4C5=C([C@H](O)[C@H]6O[C@H]6C5=O)[C@H](OC4C)[C@@]23C(=O)[C@@H]2O[C@@H]21 (stereo not given in full) | 0.25 | -6.34 (inactive) | 0.298 (inactive) | 0.831 (inactive) | 16.6 (active) | -0.458 | -0.292 | -0.119 | -0.279 | 0.604
CO[C@@H]1COC(=O)[C@@H](C)COC(=O)[C@@H](C)NC(=O)CC=C[C@@H]1C | 0.102 | -4.69 (inactive) | -2.01 (inactive) | -0.129 (inactive) | -0.694 (inactive) | -0.457 | -0.246 | 1.65 | 0.717 | 1.51
CO[C@@H]1COC(=O)CC=C[C@@H](C)[C@@H]2C=C[C@H](O)[C@@H](COC(=O)CC=C[C@H]1C)O2 | -0.186 | -0.256 (inactive) | 0.177 (inactive) | 0.877 (inactive) | -0.0355 (inactive) | -0.0274 | -0.255 | 2.58 | 1.72 | 2.13
C[C@@H](c1ccccc1)N1C(=O)[C@H]2[C@H]3[C@H](O)[C@H](O)CC(=NO[C@@H]4O[C@H](CO)[C@@H](O)[C@H](O)[C@H]4O)[C@H]3CC[C@H]2C1=O | 0.189 | 0.573 (inactive) | -0.104 (inactive) | -0.294 (inactive) | 0.845 (inactive) | 0.152 | -0.142 | 0.225 | 0.249 | 0.457
COc1ccc(O[C@@H]2[C@H](O)CO[C@H]2C=Cc2ccccc2)cc1 | -0.0668 | -0.617 (inactive) | -1.74 (inactive) | 0.284 (inactive) | -1.04 (inactive) | -0.06 | -0.179 | -0.696 | -0.668 | 0.253
COc1ccc(COC(=O)NN=C2C[C@@H](O)[C@@H](O)[C@@H]3[C@@H]4C(=O)N(c5cccc(Oc6ccccc6)c5)C(=O)[C@@H]4CC[C@@H]23)cc1 | -0.365 | -0.201 (inactive) | 0.791 (inactive) | 2.15 (inactive) | 0.087 (inactive) | 0.519 | -0.162 | 0.574 | -0.101 | -1.38
CCCNC(=O)OC[C@H]1O[C@H](CCON=C(C)CCN2CCc3nc(CC)c(CC)cc3C2)C=C[C@@H]1Oc1ccc(OC)cc1 | -0.0552 | -2.1 (inactive) | -0.546 (inactive) | 10.3 (active) | 0.82 (inactive) | 0.333 | -0.0405 | 0.686 | 0.481 | 0.391
CC(=O)Nc1ccc([C@@H]2N[C@H](C(=O)O)CC[C@H]2C)cc1 | 0.101 | 0.138 (inactive) | -1.51 (inactive) | -0.884 (inactive) | -1.21 (inactive) | -0.0013 | -0.101 | 0.746 | 0.371 | 0.2
CC(C)[C@@H](OCc1ccccc1)[C@H](C)C=NOC[C@@H](O)COCc1ccco1 | -0.304 | -0.33 (inactive) | 0.117 (inactive) | 1.99 (inactive) | 0.109 (inactive) | -2.14 | -0.32 | -0.712 | -0.491 | -1.11
CC(C)=CCCC(C)=CCON=C1C[C@@H](O)[C@@H](O)[C@@H]2[C@@H]3C(=O)N(C(C)(C)C)C(=O)[C@@H]3CC[C@@H]12 | -0.0529 | -0.813 (inactive) | -0.408 (inactive) | 1.6 (inactive) | 0.585 (inactive) | -0.125 | -0.293 | 0.244 | 0.764 | 0.711
COC(=O)[C@H]1[C@@H](O)[C@@]2(O)c3ccccc3O[C@@]2(c2ccccc2)[C@@H]1c1ccccc1 | -0.113 | -0.359 (inactive) | 0.576 (inactive) | 1.57 (inactive) | 0.0923 (inactive) | -0.419 | -0.0361 | -0.225 | 0.258 | 0.143
COc1ccc(COC(=O)NN=C2C[C@@H](O)[C@@H](O)[C@@H]3[C@@H]4C(=O)N(C5CCCCC5)C(=O)[C@@H]4CC[C@H]23)cc1 | -0.244 | -0.146 (inactive) | 0.345 (inactive) | 1.61 (inactive) | -0.0264 (inactive) | -0.332 | -0.337 | -0.0324 | 0.408 | -1.61
CO[C@H](C1CCCCC1)[C@H](C)C=CCC(=O)OCCCc1ccccc1 | -0.125 | 0.419 (inactive) | -0.294 (inactive) | 0.248 (inactive) | -0.468 (inactive) | 0.203 | -0.416 | 0.113 | 0.171 | -0.057
CO[C@H]1COC(=O)CCC[C@@H](C)[C@H](OC)COC(=O)[C@@H](C)NC(=O)CC=C[C@@H]1C | -0.183 | -2.74 (inactive) | -0.231 (inactive) | -0.58 (inactive) | -0.041 (inactive) | -0.429 | -0.152 | 2.63 | 1.5 | 2.1
CC(C)=CCCC(C)=CCON=C1C[C@@H](O)[C@@H](O)[C@@H]2[C@@H]3C(=O)N(C(C)(C)C)C(=O)[C@@H]3CC[C@H]12 | 0.158 | 0.232 (inactive) | -0.625 (inactive) | 0.7 (inactive) | 0.871 (inactive) | 0.0957 | 0.0442 | 0.366 | 0.987 | 0.435
COC(=O)[C@@H]1CC[C@H](C)[C@@H](c2ccc(C)cc2)N1C(=O)c1ccc(C=NO[C@@H]2O[C@H](COC(C)=O)[C@@H](OC(C)=O)[C@H](OC(C)=O)[C@H]2OC(C)=O)cc1 | -0.0196 | -3.41 (inactive) | -0.553 (inactive) | 2.22 (inactive) | -0.138 (inactive) | 0.253 | -0.0986 | 0.203 | 0.121 | 0.891
C=CC1=C[C@H](O)[C@@H]2O[C@@H]2C12OCCCO2 | 0.398 | 0.17 (inactive) | 0.658 (inactive) | -0.0732 (inactive) | 0.197 (inactive) | 0.281 | -0.0695 | 0.468 | 0.752 | -0.262
COc1ccc(O[C@H]2C=C[C@@H](c3ccccc3)O[C@@H]2CON=C(C)CCN2CCc3nc(-c4ccccc4)c(-c4ccccc4)cc3C2)cc1 | -0.193 | -0.203 (inactive) | -0.18 (inactive) | 1.62 (inactive) | 0.703 (inactive) | 0.852 | -0.0719 | -0.449 | -0.199 | 0.194
CC(C)CON=C1C[C@@H](O)[C@@H](O)[C@@H]2[C@@H]3C(=O)N(C4CCCCC4)C(=O)[C@@H]3CC[C@@H]12 | -0.146 | -0.82 (inactive) | -0.342 (inactive) | 0.156 (inactive) | 0.147 (inactive) | 0.115 | -0.128 | -0.792 | -0.0797 | -0.318
C[C@@H](c1ccccc1)N1C(=O)[C@H]2[C@H]3[C@H](O)[C@H](O)CC(=NOCc4ccccc4)[C@H]3CC[C@H]2C1=O | -0.0159 | -0.416 (inactive) | 0.576 (inactive) | 0.0687 (inactive) | 0.0517 (inactive) | 0.587 | -0.183 | -0.0911 | 0.651 | 0.378
C#CCCCON=C1C[C@@H](O)[C@@H](O)[C@@H]2[C@@H]3C(=O)N(C(C)(C)C)C(=O)[C@@H]3CC[C@H]12 | -0.19 | 0.0285 (inactive) | 0.189 (inactive) | 0.608 (inactive) | 0.0692 (inactive) | 0.941 | 0.0228 | -0.309 | -0.123 | -0.914
